Measured values: PubChem BioAssay AID1159506 (National Center for Advancing Translational Sciences (NCATS), 2015)
Over roughly 59,000 sequences, the read-out has its median near -0.00055; the lowest 2% begin near -2. Shown is part of a subset that was picked to be rich in the lowest values.

Experiment: Identification of proteins required for the processing of the EWS-FLI1 nascent transcript;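 further: robust z of luciferase light less the median z of siRNAs with the same seed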
Settings: TC32 Ewing sarcoma NR0B1-luc vs CMV-luc (EWS-FLI1 target promoter against control promoter), 48 h; screened at 20 nM (by protocol)
Summary of the method: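 Genome-wide siRNA screen (Ambion v4.1, three siRNAs per gene, 20 nM final, RNAiMax) in Ewing sarcoma TC32 cells carrying NR0B1-promoter or CMV-promoter luciferase; OneGlo luciferase read 48 h post-transfection. Data normalized, z-score-MAD transformed and seed-adjusted.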

Point of comparison: UCCAUGUUGACUAAGAUUC against GRHL3, seed-corrected z-score -0.595. Against it:
- UUAGCAUCCACGAUACCAC against CFAP47 — higher, 0.706
- UUAAUGAACACAAGCAUGU against RPL23AP14 — higher, 0.756
- UAUGUUGUGCGGCUCUCCC against SOX15 — lower, -2.31
- UAACGAAUAAUCAUCUUCC against ICE1 — higher, 0.115
- UCCAAAUUUGAGUACAUCC against SNIP1 — higher, 0.505
- UAAGGCUUUAGUGAGCUCU against FXN — higher, 0.805
- UUGCCGUAGACAGCAUGGG against GPR173 — lower, -0.733
- UCUGGUUCCUCUUUAAGUG against RPL27A — lower, -3.53
- AAUGUUCCUAUUUAUUUCG against RNF214 — lower, -0.629
- UCAGGAUCAAGCAUGUUCC against LOC645177 — higher, -0.115
- UGUGCUAUAAGAGAUCCAG against TANC2 — higher, -0.454
- AAAGUAGUCACCUGGACCA against ODF3 — lower, -2.14
- UUCCUCAUGAGCACCAUCC against TEDDM1 — higher, 0.185
- AUCUAUUAUGGUUUCGAUC against BAZ1B — higher, -0.12
- UCUCUGUACCCAACUCCGC against ZNF212 — higher, -0.31
- AAUGAAAUAGUGCUGUUUG against KCTD1 — higher, 0.318
- UCUGCUUGGAAAUAUCUCG against GRSF1 — lower, -4.11
- AAUCCUCUUAUGAAUAACG against ZNF331 — higher, -0.158
- AAGGAUACCAUCAUGUAGC against FZD3 — higher, 0.547
- UUUGUAACAUCAAUCAGAG against EXOC4 — higher, 0.287
- AUUCGGGAUAUAUAGAUUG against LIN7C — higher, 0.308
- UCAAGUACAUUGCAGUUUG against PDK1 — higher, -0.235
- UCCAGGUUUAUAUAGGUUG against MT1X — lower, -7.89
- UCAUAAGUGACAAGGCUGC against DCTN2 — higher, -0.548
- UGACGUGAUAGCUUGAACC against EXPH5 — higher, 0.908
- UUUGAUUCCAUGUAGCUGU against MTCP1 — higher, 0.871
- ACAUCAUCCACUUCGUUCC against UNC93B1 — lower, -3.19
- UUAACUGCAUCCCUAAUCC against AVEN — lower, -1.22
- UUCUUUACAUGCUGCAUUC against GALNT11 — higher, 0.394
- UUCAUGUCGAUAACUGUGG against KCNJ15 — higher, -0.324
- UCUUGGAACAGGAUCUUCU against TAOK2 — higher, -0.173
- UCAUGAAUUGUGGCAGGCA against LINC00598 — higher, 0.856
- ACUGCUUUGACAUCUGGGC against SNF8 — lower, -0.699
- UGACUAAUAAGAAUGCCCG against SLC2A2 — lower, -0.863
- AUAACUACAGCAUCAGAGG against WDR60 — higher, 0.989
- AACCGUUUCAUAAACUCCC against MCMBP — higher, 0.188
- UAUUCGUACUCAAACGUGC against SFPQ — lower, -2.1
- AUACAUGUCAGCUGAGUAG against POU2AF1 — higher, -0.413
- AGUGUCUCUACUCAGGUUC against CSF2 — higher, 1.91
- UUCGGAUAUAGAGGUAGGC against SNRNP200 — lower, -2.46
- UGAGUCAAAUGUUCUUUGG against KLF16 — higher, 0.422
- UUUUUCUGAACUCUCGUCU against C1orf174 — lower, -1.93
- AAAUUUACCUAUGUUCUUC against PBX1 — higher, 2.08
- UUUUAGAAAGUUCAUGUCC against CD69 — higher, 0.737
- UUCGUGUAGACUGACCUUC against LRCH1 — lower, -9.4
- UCAGGUUCUUUGUCUGACC against IRS1 — lower, -1.53
- UGGUCUGCAAAGGUAAUGC against PLRG1 — higher, 0.251
- UAAGUAGGCACAACACUCA against DEXI — higher, 0.701
- AACUGAACAUUUAUAGAGC against MTERF2 — higher, 1.28
- CUAUAGAUGAAGUAGGUGC against EDA — higher, 1.41
- AGAGUUUCUGGUAUAGACC against TAS2R38 — lower, -2.98
- AAGGAUAUGAAGGUAAUUC against ZNF518A — higher, -0.0667
- UUAGGGAUGAACCAAGGCA against ATP6V0E1 — higher, 0.122
- UUUGCAAUGACACGAAGCC against APOL4 — higher, 0.249
- AUAGUUGCAGGAAACUUCU against LOC441907 — lower, -2.67
- UUCCUGAGUUCUUUCGUCC against DYRK1B — higher, -0.484
- UGUUCUAUUUCACUUACUC against ZBTB26 — higher, -0.568
- AAAGGAGCAUAAAUUUAGU against LOC400867 — higher, 2.06
- UAUGCAUAAACGGUCUUCA against SH3BGR — higher, -0.25
- UAUUUCACGUCGAUAGAGC against TMEM106B — lower, -2.63
- UGAGGGUUGAGUGUAAGUC against FUK — lower, -0.673
- UUGUGAACUGAUUACACUG against CCDC66 — higher, 0.423
- UUGACCAUCAAGUAUUAGC against WDR47 — lower, -10.6
- UUCUGAUCAAGGCUAGACC against SHROOM3 — higher, -0.584
- UGAACUCCUCUGCAUAUUC against HLA-F — higher, 0.183
- UUGGUGUCCGGAGAGGUGU against IRF3 — higher, -0.0987
- AACUCCGUCAGUUCCUUCC against FAM167A — higher, 0.463
- ACAGCUAUCACUGCAUGCC against OR14J1 — lower, -3.81
- UUUAGGUACAGAAUCCCUG against HDHD3 — higher, 0.511
- UCUUCAAUAAUGUGCAUCC against SEMA4G — higher, 0.069
- UUCUCCGUUUCUGUUAUGC against SYCP2L — higher, 0.199
- UGCUGUUCUGUGCUGUUCC against ARID5A — lower, -2.31
- UCAGGCUCAACCACCAGCA against ESRRA — lower, -1.16
- UAUAUCCACAGUGCGGAUC against RAB13 — higher, 0.253
- AUACUUGCGAUAAAGGUGC against CSGALNACT1 — lower, -1.05
- UCAGCUCCAACUGAAGGUC against ID1 — higher, 0.724
- AAUGGUGUCAGUUCCUCUG against ETFA — higher, 0.854
- AGCAUUACAACUAAAAUCC against ZSCAN10 — lower, -3.27
- UAGCCAUUCUCGCUCAUGC against AZU1 — higher, 0.88
- UGAUCUAUCUUAGUCGCUC against POLQ — higher, -0.0262
- UUUCCGUACAUGAAGCAGC against AGBL5 — higher, -0.0403
- UUCAUUAUCGAUUUUUGCC against CYB5R2 — higher, -0.288
- UGGGAUGAGAGACUCCUCC against C6orf25 — higher, -0.121
- UGUUGUAGUGGGCCAGACG against HIST1H2BG — lower, -2.35
- UCCGAAAGCACCACGAUGA against SIGIRR — higher, 0.222
- AAAGGCCCAACAUCUGACU against ZDHHC8P1 — higher, 0.314
- UUCCGACUCGCUGAAGUGC against RPS6KA4 — higher, 0.407
- UUGGGUACCUCAGUCCACG against SNRPD2P1 — lower, -5.01
- UUUGUUGUAGUCACAUUCC against S100A3 — lower, -1.11
- UAAGGAAGUAGUCUCGUUU against TUBGCP6 — higher, 0.26
- UAGUGGAUAUAUCUCGGCC against YLPM1 — higher, 0.196
- UAUACUCGAAAUGUGGUUC against KIAA1586 — higher, -0.337
- UUGCAGAGCAUGUGAGUCC against KRTAP13-3 — higher, -0.281
- UGCAUGUCGGGAUAGUUGC against GRIN2D — higher, 0.123
- UCCUCGUUCAGCACCCUUC against DNAJB13 — higher, -0.18
- UUUGAUGAUCUGUAAGGCC against CNOT10 — lower, -2.03
- UGUAUUGCAAGGUUAUAAC against ZNF836 — higher, 0.433
- AAAGUGAACAUCGGGUCCC against LILRA4 — higher, -0.351
- UUUCUGGUAAAACUCCUCA against HS1BP3 — higher, 0.892
- UGACGUGACAAGCUGAAUG against ALYREF — higher, -0.554
- UUAGAUUGCACAAUCCUGU against DMRTC1 — higher, 0.235
- UUAAGAUUGACCUUUCUCC against KIAA1755 — higher, -0.0251
- UUUGGUGCUUAGUUUGUUC against LOC642262 — lower, -2.38
- AUCUUUACAAAUACCCUGC against BCL11A — higher, -0.136
- UUUAUAUUCAAUGGGCUUC against FAM45A — higher, -0.523
- UAAGGUUCGGAUAUGGGUA against C9orf24 — higher, -0.108
- UUCUUUAUAGGCAUAGGCU against RPH3A — lower, -2.08
- UAAGGUUGGUGACUGGAGA against MUC6 — higher, -0.303
- UUUCUGUAGGCUUUUCUGG against DPCR1 — higher, -0.53
- UUCUCCAUCAAAUUAGCCG against LIN52 — higher, 0.578
- UAGCUUCAAUACUUCAUCC against LRRC27 — lower, -0.986
- UUCGAGCUUUCUUAUGUCC against SLC12A6 — higher, -0.303
- UGUUAUUGAAGAUGUCAGC against SLF2 — lower, -2.1
- ACAGCAAGCAUUCAGAGUC against MMS19 — higher, 0.146
- UCUGGAAUAACGGUGCAGC against C15orf62 — lower, -1.54
- AUAUCAAUGAUUGAGAGGU against OR4F15 — higher, 0.359
- AACUCUGCGAACACGGCCU against AQP5 — lower, -2.17
- UAAGGCCCAAAUUUGUCUC against HSF4 — higher, -0.0642
- UACAUUGACAGCAUAUCCU against NSDHL — higher, 0.882
- UGAUGAAGUAGAGACGUGC against EXTL2 — higher, 0.177
- UAAAAUGUCUGACUCCUUG against CDKN1A — higher, -0.147
- AAACUGGUUGGAGUUGUUG against ITGB2 — higher, 0.512
- UGUUUUACCAACAGCACCA against CDC42 — lower, -1.21
- UCAGGUGGUAGGGAGGUUG against UBE2L6 — lower, -2.37
- CAGGUAGAACGUGUCGUCC against ENDOG — higher, 0.88
- AAUGAGAUUAUGUUGGUCA against SNX29 — lower, -1.19
- UUCUAUGCAAUCCAAAACC against DGKB — higher, 0.554
- UUAGUUUCUACAUUAUUGU against ENTPD1-AS1 — higher, 0.559
- UAGGAGAUAAAGAUAACUA against OR5B2 — lower, -12.5
- AGUACUACAAACCAAAUCC against FAM35A — higher, -0.242
- UUCCAUAUUUAUUAGAGCC against PURG — higher, 1.54
